Calls of active or inactive are those of the source. No rule for the calls is given here.
Experiment: inhibition of 3D7 malaria parasite growth – strain 3D7 (AID 2306);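 also: 0% = DMSO wells and 100% = chloroquine plus artemisinin control wells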
Conditions: P. falciparum 3D7 erythrocytic growth, LDH absorbance, 72 h; at 2 µM; stronger effect = higher value
With CC[C@H](C)CNC(=O)c1cncc(-c2ccc(CNCCOc3ccccc3)cc2)c1 the growth inhibition was 90% (active). In the case of COc1cccc(NC(=O)Nc2ccc(C)c(-c3ccc(C(=O)Nc4ccncc4)cc3)c2)c1, the growth inhibition is reported as 99% (active). In the case of CCCNCc1c(O)ccc2c(CNCCC)c(O)ccc12, the growth inhibition is reported as 101% (active). With Clc1ncnc2ncn(Cc3cccc(Br)c3)c12 the growth inhibition was 91% (active). In the case of CCN(CC)CCN(Cc1ccc(-c2ccc(C(F)(F)F)cc2)cc1)C(=O)c1ccc(-c2ccc(NC(=O)OC)cc2C)cc1, the growth inhibition is reported as 93% (active). With CCNc1cc(C)nc(Nc2ccc(NC(=O)c3ccccc3)cc2)n1 the growth inhibition was 102% (active). For Cc1cccc2[nH]c(-c3cccc(-c4ccc(C(=O)NCc5ccccc5S(C)(=O)=O)cc4)c3)nc12, the growth inhibition was 100% (active). With CO/C(=C\C=C\c1cc2cc(Cl)c(Cl)cc2[nH]1)C(=O)NCCCCN1CCN(c2ccccc2OC)CC1 the growth inhibition was 100% (active). With COc1ccc(CNC2CCN(C)CC2)cc1-c1cccc(S(=O)(=O)NCc2ccccc2)c1 the growth inhibition was 101% (active). With O=C(c1cccc(Br)c1)N1CCN(c2ccc([N+](=O)[O-])c(NC3CC3)c2)CC1 the growth inhibition was 99% (active). For CN(C)CCNc1cc(-c2ccc3ccccc3c2)nc2ccccc12, the growth inhibition was 102% (active). In the case of CC1(C)N=C(N)N=C(N)C1c1ccc(Cl)cc1 (stereo unspecified), the growth inhibition is reported as 96% (active). For CCCCCCCc1c2c(C)c(C(=O)OCC)nc-2cc2n1CC(C)=C2C, the growth inhibition was 89% (active). For COc1ccccc1Oc1c(N(C)S(=O)(=O)c2ccc(C(C)C)cc2)nc(C(F)(F)F)nc1N(C)S(=O)(=O)c1ccc(C(C)C)cc1, the growth inhibition was 94% (active). In the case of Cc1ccc(CN2CCCN(Cc3cccc(C(=O)Nc4ccc(C(C)(C)C)cc4)c3)CC2)s1, the growth inhibition is reported as 85% (active). With CCN(CC)C(=NCCCCCCN=C(NC(N)=NCc1ccc(Cl)cc1Cl)N(CC)CC)NC(N)=NCc1ccc(Cl)cc1Cl the growth inhibition was 102% (active). For CCCNCc1ccc(-c2ccc(CN(Cc3cccs3)C(=O)C3CCN(C)CC3)cc2)nc1, the growth inhibition was 99% (active). For O=C(Nc1cccc(-c2cccc(-c3nc4ccc(C(F)(F)F)cc4[nH]3)c2)c1)c1ccncc1, the growth inhibition was 101% (active). With CN(C)CCNC(=O)c1cccc(-c2cnc3ccc(NCc4ccc(Cl)c(Cl)c4)nn23)c1 the growth inhibition was 100% (active). For CC(C)(C)S[C@H]1S[C@H](SC(C)(C)C)[C@@H](OC(=O)c2ccccc2)C(OC(=O)c2ccccc2)[C@H]1OC(=O)c1ccccc1 (stereo partly specified), the growth inhibition was 95% (active). In the case of COC(=O)Cn1c(C2CCN(CC3CCN(C(=O)/C=C/c4ccc(Cl)c(Cl)c4)CC3)CC2)nc2ccccc21, the growth inhibition is reported as 86% (active). In the case of N#CCCN1CCN(Cc2cccc(-c3ccc(-c4nc5ccccc5[nH]4)s3)c2)CC1, the growth inhibition is reported as 96% (active). For COc1ccc(-c2cccc(NC(=O)c3ccc(Cl)cc3)c2)cc1CN1CCNCC1, the growth inhibition was 96% (active). For CCCCCCOc1ccc(C(=O)N(Cc2ccccc2)c2c(-c3ccccc3)nc3cc(C)ccn23)cc1, the growth inhibition was 95% (active). For Fc1cccc(COc2ccc(-n3ccc4c(NCCCn5ccnc5)ncnc43)cc2Cl)n1, the growth inhibition was 87% (active). For COc1ccc(O)c(C(=O)c2cc(C(=O)NC3CCCCC3)c(=O)n(C3CCCCC3)c2)c1, the growth inhibition was 99% (active). For Cc1ccc(N(CCC(=N)N)Cc2ccccc2)cc1, the growth inhibition was 96% (active). In the case of CC(C)Oc1ccccc1-c1csc(C(=O)NCC2CCN(Cc3ccc(C(C)(C)C)cc3)C2)c1 (stereo unspecified), the growth inhibition is reported as 90% (active). With O=C1COc2ccc(CNC3CCC(O)(CCc4ccnc5cc6c(cc45)OCCO6)CC3)nc2N1 (stereo unspecified) the growth inhibition was 92% (active). For C#CCCC(=O)Nc1cccc(-c2cccc(-c3nc4ccc(C(F)(F)F)cc4[nH]3)c2)c1, the growth inhibition was 90% (active). For CC(=O)Oc1ccc(C(=O)Oc2ccccc2C#CC#N)cc1OC(C)=O, the growth inhibition was 93% (active). In the case of Cc1[nH]c(C)c(-c2ccc(-c3cccc(OC(F)(F)F)c3)nc2)c(=O)c1Cl, the growth inhibition is reported as 98% (active). With FC(F)(F)c1ccc2nc(-c3ccc(-c4ccc(CNCCN5CCNCC5)cc4)s3)[nH]c2c1 the growth inhibition was 94% (active). In the case of CCCCCCP(=O)(COc1ccc(CCN(CC(O)COc2cccc3[nH]c(C(N)=O)cc23)CC(O)COc2cccc3[nH]c(C(N)=O)cc23)cc1)OCCCC (stereo unspecified), the growth inhibition is reported as 99% (active). In the case of C[C@@H]1CN(c2cnn(C/C=C/c3ccc(NC(=O)c4ccc(Cl)cc4)cc3)c(=O)c2Cl)C[C@H](C)N1, the growth inhibition is reported as 88% (active). For Cc1noc(C)c1-c1cccc(CNCc2cccc(-c3cccc(-c4nc5c(C)cccc5[nH]4)c3)c2)c1, the growth inhibition was 102% (active).
